The text below walks through data of PubChem BioAssay (NCI).

Assay [1] is described as follows: NCI Yeast Anticancer Drug Screen. Data for the rad50 strain (AID 155).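 Note: 0% = growth of vehicle-only cultures of the same strain.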 To be noted: S. cerevisiae rad50 strain growth inhibition, hits give high values; at 50.0 µM unless noted. A digest of the protocol:
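Cells are treated with compound, grown, and their growth is then scored against vehicle-only cultures of the same repair-deficient yeast strain.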

Assay [2] can be described thus: NCI Yeast Anticancer Drug Screen. Data for the mec2-1 strain (AID 157). To be noted: S. cerevisiae mec2-1 strain, hits give high values; at 50.0 µM unless noted. A digest of the protocol:
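Yeast mec2-1 mutant treated with compound. Readout: growth inhibition vs vehicle controls.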

Assay [3] is described as follows: NCI Yeast Anticancer Drug Screen. Data for the sgs1 mgt1 strain (AID 161).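 Note: 0% = growth of cultures given vehicle only.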 To be noted: S. cerevisiae sgs1 mgt1 strain, hits give high values; at 50.0 µM unless noted. The procedure, abridged: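 Mutant yeast exposed to compound; growth scored against vehicle-only wells.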
Assay [4] in a line: NCI Yeast Anticancer Drug Screen. Data for the cln2 rad14 strain (AID 165).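 Note: 0% = growth equal to vehicle treated cultures.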 To be noted: S. cerevisiae cln2 rad14 strain, hits give high values; at 50.0 µM unless noted. A digest of the protocol: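 cln2 rad14 yeast strain; compound exposure; growth inhibition read vs vehicle controls.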
The nature of assay [5]: NCI Yeast Anticancer Drug Screen. Data for the bub3 strain (AID 167). To be noted: S. cerevisiae bub3 mutant strain, hits give high values; at 50.0 µM unless noted. A digest of the protocol:
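Part of a panel of yeast mutants defective in DNA damage repair or cell cycle regulation. Each strain is grown with compound, and inhibition is calculated relative to solvent-treated cultures.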

Assay [6] can be described thus: NCI Yeast Anticancer Drug Screen. Data for the mlh1 rad18 strain (AID 175). To be noted: S. cerevisiae mlh1 rad18 strain growth inhibition, hits give high values; at 50.0 µM unless noted. A digest of the protocol:
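Yeast w/ defined DNA-repair lesions; compound exposure; growth vs vehicle controls → % inhibition.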

Compounds without any hit were thinned out: in the full panel of roughly 79,000, 15% have a hit. Unmarked numbers belong to inactive results. Active and inactive are the calls of the source. Cut-off read from the data, not from the text of the source: active = growth inhibition above about 70%; inactive = the rest.

For the compound `O=C(C/C(CCC(=O)N(Cc1ccccc1)Cc1ccccc1)=N/Nc1ccc([N+](=O)[O-])cc1[N+](=O)[O-])c1ccccc1`, the growth inhibition in assay [1] was 42.9%; in assay [2], 29.9%; in assay [3] it was 60%; in assay [4], 41.6%; in assay [5], 1.05%; in assay [6] it was 61.8%.
For `Cc1cccc(C)c1NS(=O)(=O)c1ccc(Cl)cc1`, the growth inhibition is 91.8% (active) in assay [1]; 84.4% (active) in assay [2]; 68.7% in assay [3]; 91.7% (active) in assay [4]; 94% (active) in assay [5]; 90.4% (active) in assay [6].
Turning to `CC(C)=NOc1ccccc1[N+](=O)[O-]`, the growth inhibition is 8.65% in assay [1]; 6.15% in assay [2]; 7.15% in assay [3]; -14.7% in assay [4]; -13.2% in assay [5]; 12.1% in assay [6].
With `CN(C)C(C#CCO)c1ccccc1` (stereo not drawn), the growth inhibition in assay [1] is -30.5%; in assay [2], -13.2%; in assay [3] it was 1.45%; in assay [4], -3.55%; in assay [5] it was -9.7%; in assay [6], 4.8%.
As to `CC(C)(C)OC(=O)NCC(=O)OC/C=C/c1ccccc1`, the growth inhibition in assay [1] is -2.7%; in assay [2], 1.3%; in assay [3], 6.65%; in assay [4] it was -8.15%; in assay [5] it was -3.6%; in assay [6], 6.1%.
`COCCCCCCCCCCCC(=O)O`: the growth inhibition was -23.4% in assay [1]; 1.3% in assay [2]; -46.2% in assay [3]; -0.15% in assay [4]; -21.2% in assay [5]; -63.7% in assay [6].
With `CC(C)OC(=O)Nc1ccc(O)cc1`, the growth inhibition was 10.8% in assay [1]; -6.7% in assay [2]; -2.45% in assay [3]; -19.4% in assay [4]; -3.45% in assay [5]; -5.7% in assay [6].
Take `C/C(=C(/C)c1ccc(O)cc1)c1ccc(O)cc1`: the growth inhibition is -9.8% in assay [1]; -23.8% in assay [2]; 16.3% in assay [3]; 9.05% in assay [4]; 45.9% in assay [5]; 2.7% in assay [6].
As for `CC(=O)NC1=NC(=O)/C(=C/c2ccc3c(c2)OCO3)N1C`, the growth inhibition in assay [1] is 4.7%; in assay [2], 2.85%; in assay [3], -3.3%; in assay [4], 3%; in assay [5], 5.5%; in assay [6] it was 10.9%.
With `O=C(c1cccs1)N(C(=S)N1CCN(c2ccccc2)CC1)C1CCCCC1`, the growth inhibition was -0.45% in assay [1]; -5.9% in assay [2]; -8% in assay [3]; 13.4% in assay [4]; -26.8% in assay [5]; -10.4% in assay [6].
Turning to `O=C(CC1C(=O)Nc2ccccc2S1=O)Nc1cc(Cl)ccc1Cl` (stereo not drawn), the growth inhibition was -14.9% in assay [1]; -24.2% in assay [2]; 3.1% in assay [3]; 8.15% in assay [4]; -4.6% in assay [5]; -6.1% in assay [6].
Consider `[N-]=[N+]=Nc1c(C=O)c(=O)n2c3c(cccc13)CCC2`, for which the growth inhibition in assay [1] was 17.2%; in assay [2] it was 32%; in assay [3], 29.2%; in assay [4] it was 31.2%; in assay [5] it was 27.7%; in assay [6] it was 61%.
For the compound `Nc1nc2c(c(=O)[nH]1)N(C=O)C(CCNc1ccc(C(=O)NC(CCC(=O)O)C(=O)O)cc1)CN2` (stereo not drawn), the growth inhibition is 5.35% in assay [1]; -12.2% in assay [2]; 2.55% in assay [3]; -12.6% in assay [4]; 9% in assay [5]; 3.25% in assay [6].
Take `CCN(CC)c1ccc2c(c1)C(=O)c1ccccc1-2`: the growth inhibition was -6.7% in assay [1]; 27.6% in assay [2]; 14.2% in assay [3]; 15.8% in assay [4]; 38.8% in assay [5]; 30.6% in assay [6].
On to `C[N+](C)(C)c1ccc2[nH]c3ccccc3c2c1`, for which the growth inhibition was 8.7% in assay [1]; -11.2% in assay [2]; 8.25% in assay [3]; -27.8% in assay [4]; -6.5% in assay [5]; 7.55% in assay [6].
For `COc1cc(CCC(NC(C)=O)c2cccc(O)c(=O)c2)cc(OC)c1OC` (stereo not drawn), the growth inhibition in assay [1] is -10.2%; in assay [2], -4.6%; in assay [3], 17.2%; in assay [4], -33.5%; in assay [5], -3.35%; in assay [6] it was 8.1%.
`Cc1cc(N)ccc1-c1cc(C)c(N)c(C)c1C`: the growth inhibition in assay [1] was -39.4%; in assay [2] it was -21.9%; in assay [3] it was -7.8%; in assay [4], 13.2%; in assay [5], -18.7%; in assay [6], -15.1%.
`ClC(=Nc1cccc2ccccc12)N(c1ccccc1)c1ccccc1`: the growth inhibition was -8.45% in assay [1]; 7.45% in assay [2]; -9.3% in assay [3]; 3.8% in assay [4]; 7.15% in assay [5]; -4.05% in assay [6].
`C[C@H]1CC[C@@H]2O[C@@]23C(=O)OC2OC(C)(C)[C@@H]([C@H]2O)[C@]13C`: the growth inhibition in assay [1] was -18.6%; in assay [2], -4.85%; in assay [3], -26%; in assay [4], -0.35%; in assay [5], -5.2%; in assay [6], -10.9%.
In the case of `CCOC(=O)c1ccc(NCc2ccc(CNc3ccc(C(=O)OCC)cc3)cc2)cc1`, the growth inhibition in assay [1] was -35.4%; in assay [2] it was -18.2%; in assay [3], -36.2%; in assay [4], -11.8%; in assay [5], -21.4%; in assay [6], -27%.
Take `CCc1cc(N(C)C)ccc1N=Nc1ccc([N+](=O)[O-])cc1`: the growth inhibition in assay [1] was 43.8%; in assay [2], 9.65%; in assay [3] it was 13.5%; in assay [4], -26.1%; in assay [6], 28.9%.
As for `COc1cc(OCc2ccc3oc(=O)c(-c4ccccc4)nc3c2)cc(OC)c1OC`, the growth inhibition in assay [1] was 16.6%; in assay [2] it was 1%; in assay [3], 2.2%; in assay [4] it was 7.75%; in assay [5], 19.2%; in assay [6], 9.25%.
In the case of `COc1ccc2[nH]c3c(=O)[nH]ncc3c2c1`, the growth inhibition in assay [1] is -1.9%; in assay [2] it was -0.95%; in assay [3], -7.5%; in assay [4], -3.05%; in assay [5] it was 9.8%; in assay [6], 9.05%.
As to `CCN(CC)Cc1c(/C=C\c2cc(OC)c(OC)c(OC)c2)ccc(OC)c1O`, the growth inhibition in assay [1] is -7.05%; in assay [2] it was 4.4%; in assay [3], 14.1%; in assay [4] it was 9.55%; in assay [5], 15.3%; in assay [6], -64%.
Consider `CCOC(=O)c1ccc(N=C2S/C(=C\C(=S)Nc3ccccc3)N(c3ccccc3)C2=Nc2ccc(C(=O)OCC)cc2)cc1`, for which the growth inhibition in assay [1] is 14.3%; in assay [2], 4.85%; in assay [3], 12.4%; in assay [4], 13.6%; in assay [6] it was 12.4%.
In the case of `CC(C)(C)SC(=S)SCC(=O)c1ccc(F)cc1`, the growth inhibition in assay [1] was 4.35%; in assay [2] it was -36.4%; in assay [3], 8.65%; in assay [4] it was -10.4%; in assay [6], 1.5%.
On the same counts, the results for `N/C1=C/C(=O)NC(=O)c2c(c3ccccc3oc2=O)C1` are -5.7%, 0.9%, 8.5%, 5% and -29.6%.
On the same counts, the results for `Cc1c2c(c(C)c3c1C(=O)c1cc4c(cc1C3=O)OCO4)OCO2` are -9.1%, -4.35%, -5.35%, -4.7% and -15.4%.
On the same counts, the results for `COc1cccc(C2C(C(=O)Nc3cc(=O)n(C)c(=O)n3C)=C(C)NC(C)=C2C(=O)Nc2cc(=O)n(C)c(=O)n2C)c1O` are -15.1%, 13%, 13.4%, 12.2% and 14.8%.
Consider `CS(C)=C(C(=O)c1ccccc1)/C(=C/C(=O)c1ccccc1)c1ccccc1`, for which the growth inhibition was 21.5% in assay [1]; 26.2% in assay [2]; 65% in assay [3]; 36% in assay [4]; 79% (active) in assay [6].
On the same counts, the results for `CC(CC(C)C(=O)O)C(=O)O` (stereo not drawn) are -13.5%, -28.2%, -24.1%, 0.4% and 3.25%.
The matching figures for `CCOC(=O)c1ccc(NC(=O)Nc2ccc(F)cc2)cc1`: 3.5%, -0.5%, 1%, 12.5% and 5.55%.
On the same counts, the results for `CCC(O)c1ccc(OCc2ccccc2)c(OC)c1` (stereo not drawn) are 7.35%, -2.1%, 24.6%, -43.1% and 2.25%.
Turning to `O=C(C/C(=N/O)c1ccccc1)c1ccccc1`, the growth inhibition is -14.7% in assay [1]; -4.65% in assay [2]; -8.5% in assay [3]; 15.4% in assay [4]; -1.8% in assay [6].
On the same counts, the results for `CC1(CO)C2CCC(CC2)C1CO` (stereo not drawn) are -3%, 1.85%, -4.4%, -20.2% and 2.5%.
On the same counts, the results for `CSc1nc(N)c(I)c(Cl)n1` are 7.8%, 3.65%, 6.9%, 2.4% and -2.6%.
On the same counts, the results for `CC(C)CCNc1ccccc1` are 1.55%, -7.65%, -9.85%, -2.8% and 0.45%.
On to `O=[n+]1c2c(n([O-])c3ccccc31)CCCCCCCCCC2`, for which the growth inhibition in assay [1] is -52.6%; in assay [2] it was -1.95%; in assay [3] it was 7.15%; in assay [4], -35.2%; in assay [6], 7.9%.
The matching figures for `CCCCNC(=S)Nn1c(-c2ccccc2)nc2ccccc2c1=O`: 18.6%, -43%, -20.8%, -37.5% and 0.9%.
